A selection: hits, their analogues and other compounds. The true share with any hit is near 22%.
CYP2C19 inhib: blockers of cytochrome P450 2C19 activity – biochemical, luminescence, ADME assay, primary screen; inhibition, % at 5 µM; 96,000 compounds, 21% hits; CYP2C19 Supersomes, luciferin-H EGE luminescence, 30 min; P33261;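 active = CYP2C19 inhibition above a set limit at 5 µM in the primary screen, cut at about 50% in these data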
Target sequence (P33261 whole entry, looked up): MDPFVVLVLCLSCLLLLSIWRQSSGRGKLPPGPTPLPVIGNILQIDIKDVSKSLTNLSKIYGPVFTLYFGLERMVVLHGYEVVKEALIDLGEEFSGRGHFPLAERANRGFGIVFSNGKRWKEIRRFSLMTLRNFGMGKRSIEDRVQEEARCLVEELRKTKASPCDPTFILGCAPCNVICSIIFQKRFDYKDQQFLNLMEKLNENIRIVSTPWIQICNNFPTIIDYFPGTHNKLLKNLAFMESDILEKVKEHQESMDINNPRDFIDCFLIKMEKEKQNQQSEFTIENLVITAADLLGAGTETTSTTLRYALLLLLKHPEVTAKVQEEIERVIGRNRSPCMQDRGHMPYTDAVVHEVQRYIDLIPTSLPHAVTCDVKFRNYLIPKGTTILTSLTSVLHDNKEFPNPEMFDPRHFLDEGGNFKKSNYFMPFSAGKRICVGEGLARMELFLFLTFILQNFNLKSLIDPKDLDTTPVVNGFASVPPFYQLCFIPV
CYP2C19 act: human CYP2C19 activators, primary screen, biochemical, luminescence; 96,000 tested, under 10 active; activation factor at 5 µM; Cytochrome P450 2C19 (Homo sapiens), P33261; recombinant CYP2C19, luciferin-H EGE luminescence; hits give high values; 0 = fully inhibited enzyme, 1 = untreated enzyme;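 active = activation factor of at least 2 at 5 µM in the primary screen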
CYP2C9 inhib: blockers of cytochrome P450 2C9 activity – biochemical, luminescence, ADME assay, primary screen; inhibition, % at 5 µM; CYP2C9 Supersomes, luciferin-H conversion; P11712; 96,000 compounds, 20% hits;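 active = blocking of liver enzyme CYP2C9 beyond about 50% at 5 µM, limit read from the data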
Measles CPE: compounds protecting cells from measles virus cytopathic effect, primary screen, measles RdRp inhibitor project, single point, MLSMR library, absorbance. Measles virus-infected cells, CPE protection. 140,000 compounds, 1.5% hits. AID 841, 2007. protection (pct of control), % at 4 µM; in the data active = protection mostly above about 24%, no sharp cut-off; inactive = mostly below about 26%
CYP2C9 activ: human CYP2C9 activators, primary screen, biochemical, luminescence | Cytochrome P450 2C9 (Homo sapiens), P11712 | recombinant CYP2C9, luciferin-H conversion; hits give high values; factor 1 = untreated enzyme, 0 = blocked | activation factor at 5 µM | 96,000 compounds, 1.4% hits | AID 1024, 2008;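 active = activation factor of 2 or more for CYP2C9 at a 5 µM dose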
Each line names hits and unclear results; the compound was inactive in the other large screens.

COc1ccc(-c2cc(C(=O)O)c3ccccc3n2)c(OC)c1	CYP2C9 inhib 62
Cc1nn(C(C)(C)C)c(OC(=O)c2ccc3c(c2)OCO3)c1S(=O)(=O)c1ccccc1	CYP2C19 inhib 62, CYP2C9 inhib 83
CCOC(=O)c1cc2sccc2n1Cc1ccccc1	none
CC(=O)c1ccc(Nc2c3c(c(C#N)c4nc5ccccc5n24)CCC3)cc1	none (no result: CYP2C19 inhib, CYP2C19 act, CYP2C9 inhib, CYP2C9 activ)
c1ccc2c(c1)oc1c(NCCCn3ccnc3)ncnc12	CYP2C19 inhib 80, CYP2C9 inhib 92
CSc1ccc(S(=O)(=O)NC2CCCCCC2)cc1	CYP2C19 inhib 95
Cc1cc(C)c(S(=O)(=O)N2CCN=C2c2ccccc2)c(C)c1	none (no result: CYP2C19 inhib, CYP2C19 act, CYP2C9 inhib, CYP2C9 activ)
CC(C)(C)OC(=O)NNC(=S)NCc1ccc(Cl)cc1	CYP2C19 inhib 57, CYP2C9 inhib 55
O=C(NC1CCCCC1)C(c1cccs1)N(Cc1cccs1)C(=O)c1cccs1 (configuration not stated)	none (no result: CYP2C19 inhib, CYP2C19 act, CYP2C9 inhib, CYP2C9 activ)
COc1ccc(C(=O)NC(C)(C)C)cc1S(=O)(=O)N1CCCC1	CYP2C9 inhib 53
COc1ccc(/C=N/NC(=O)CCn2c3ccccc3c3ccccc32)cc1O	CYP2C19 inhib 94, CYP2C9 inhib 97
CC(C)(Oc1ccc(Cl)cc1)C(=O)Nc1ncccn1	none
CSC1=NCCN1C(=O)Cc1ccc(Cl)cc1	CYP2C19 inhib 57
COC(=O)CSC1=C(C#N)C(c2ccc(Cl)cc2)C(C(=O)OC)C(=O)N1 (configuration not stated)	CYP2C19 inhib 61
CC(C)(C)C(=O)c1no[n+]([O-])c1/C(=N/O)C(C)(C)C	CYP2C19 inhib 59
O=C(Nc1ccccc1N1CCOCC1)C1CCN(S(=O)(=O)c2cccc(C(F)(F)F)c2)CC1	none (no result: CYP2C19 inhib, CYP2C19 act, CYP2C9 inhib, CYP2C9 activ)
Cc1cc(=O)oc2cc(OCC3CC(c4ccccc4)=NO3)ccc12 (configuration not stated)	CYP2C9 inhib 51
COc1cc(NC(=O)CSc2nccc(C)n2)c(C(=O)O)cc1OC	none
COc1cccc(NC(=O)Cc2cccs2)c1	CYP2C19 inhib 51
COC(=O)c1cc(NC(=O)CC2SC(=Nc3ccccc3)N(CCc3c[nH]c4ccccc34)C2=O)cc(C(=O)OC)c1 (configuration not stated)	CYP2C9 inhib 80.6
O=C(COC(=O)c1ccc(-c2nnc(-c3ccccc3)o2)cc1)c1ccccc1	none (no result: CYP2C19 inhib, CYP2C19 act, CYP2C9 inhib, CYP2C9 activ)
C/C(=N\NC(=O)CC1N=C(Cc2ccccc2)NNC1=O)c1ccc(C)cc1 (configuration not stated)	none
O=C(CSc1ncn[nH]1)Nc1ccc2c(c1)OCCO2	none
O=C(Cc1ccc(-n2c(=O)[nH]c3ccccc3c2=O)cc1)N1CCN(c2ccccc2)CC1	none
CCCC(=O)Nc1ccc2nc(SCC(=O)Nc3ccc(N4CCOCC4)c(Cl)c3)sc2c1	CYP2C9 inhib 69
CCOC(=O)N1CCN(c2nc(C)c3c(n2)CC(C)CC3=O)CC1 (configuration not stated)	CYP2C9 inhib 52
O=C(N/N=C\c1ccc(OCC(=O)N2CCCC2)cc1)C(=O)Nc1ccccc1F	none (no result: CYP2C19 inhib, CYP2C19 act, CYP2C9 inhib, CYP2C9 activ)
Cc1ccc2nsnc2c1N(S(C)(=O)=O)S(C)(=O)=O	CYP2C19 inhib 63
Cc1ccn2cc(C(=O)Nc3ccccc3N3CCOCC3)nc2c1	none
CCn1c(SCC(=O)NC)nnc1C(C)C	none (no result: CYP2C19 inhib, CYP2C19 act, CYP2C9 inhib, CYP2C9 activ)
O=C(CSc1nnc(-c2ccccc2O)o1)N1CCc2ccccc2C1	CYP2C19 inhib 63
COc1cc(/C=C(\C#N)c2nc3ccc(C)cc3[nH]2)c([N+](=O)[O-])cc1OC	none
COc1cccc(CN2CCN(C(=O)CC(C)C)CC2)c1	none
Cc1ccc(C(=O)N/C(=C\c2sccc2C)C(=O)NCc2ccncc2)cc1	none (no result: CYP2C19 inhib, CYP2C19 act, CYP2C9 inhib, CYP2C9 activ)
CCCc1nnc(NC(=O)Nc2ccccc2OC)s1	none (no result: CYP2C19 inhib, CYP2C19 act, CYP2C9 inhib, CYP2C9 activ)
CC(=O)Nc1cccc(NC(=O)CSc2nnnn2C(C)C)c1	none
COc1ccc(CNC(=O)C2CC(=O)N(c3ccc(OCC(=O)N4C(C)CCCC4C)cc3)C2)cc1 (configuration not stated)	CYP2C9 inhib 61
O=c1[nH]c(CCC2CCCC2)nc2ccccc12	none (no result: CYP2C19 inhib, CYP2C19 act, CYP2C9 inhib, CYP2C9 activ)
COCCCN1C(=O)C(O)=C(C(=O)c2ccc(C)o2)C1c1cccc(Br)c1 (configuration not stated)	none
CCn1c2ccccc2c2cc(N=C3SC(CC(=O)Nc4ccccc4OC)C(=O)N3CCOC)ccc21 (configuration not stated)	none (no result: CYP2C19 inhib, CYP2C19 act, CYP2C9 inhib, CYP2C9 activ)
CCOC(=O)C(Cc1ccc(NC(=O)/C(=C/c2ccc(OC(C)=O)cc2)NC(C)=O)cc1)N1C(=O)c2ccccc2C1=O (configuration not stated)	CYP2C9 inhib 60
O=C(c1ccccc1)N1CCN(C(=O)c2ccccc2)CC1	Measles CPE 38 (no result: CYP2C19 inhib, CYP2C19 act, CYP2C9 inhib, CYP2C9 activ)
Cc1ccc(-c2c(C#N)c(N)n3c(nc4ccccc43)c2C#N)cc1	CYP2C9 inhib 64
CC(C)c1ccccc1NC(=O)c1ccc(CN(c2ccccc2)S(=O)(=O)c2ccccc2)cc1	none (no result: CYP2C19 inhib, CYP2C19 act, CYP2C9 inhib, CYP2C9 activ)
COCCn1c(=S)[nH]c2cc(C(=O)N3CCc4ccccc43)ccc2c1=O	Measles CPE 59
CCOC(=O)c1[nH]c2ccccc2c1NC(=O)CC	none
CCNS(=O)(=O)c1cc(OC)c(Cl)cc1OC	none (no result: CYP2C19 inhib, CYP2C19 act, CYP2C9 inhib, CYP2C9 activ)
CC(NS(=O)(=O)c1ccc(Cl)cc1)C(=O)NCc1ccco1 (configuration not stated)	CYP2C19 inhib 66
CCOC(=O)Nc1ccc2c(c1)OCO2	none
COc1cc(OC)cc(C(=O)N(Cc2cc3cc(C)ccc3[nH]c2=O)C(C)C)c1	Measles CPE 44
COc1ccc(-n2nnc3c(=O)n(CC(=O)NCC4CCCO4)cnc32)cc1 (configuration not stated)	none
CCOC(=O)c1c(C)c(C(=O)NCc2ccc3c(c2)OCO3)c(C)n1CC	none (no result: CYP2C19 inhib, CYP2C19 act, CYP2C9 inhib, CYP2C9 activ)
CCCCOc1[nH]c2nc(-c3ccco3)n(Cc3ccco3)c(=N)c2c1C#N	CYP2C19 inhib 61, CYP2C9 inhib 81
COc1ccc(S(=O)(=O)N(C)c2ccc(C(=O)NCCC(C)C)cc2)cc1	CYP2C19 inhib 86, CYP2C9 inhib 92
COc1ccccc1N1CCN(C(=O)C2CCN(S(=O)(=O)c3ccc(Cl)cc3)CC2)CC1	none
CCCC12CN3CC(C)(CN(C1)C3c1ccc3c(c1)OCO3)C2=O (configuration not stated)	CYP2C19 inhib 73
COc1cccc(C(=O)N(Cc2cc3cc(C)ccc3[nH]c2=O)C(C)C)c1	none
O=S(=O)(c1cc(Cl)ccc1Cl)N1CCNCC1	none
CCOC(=O)c1c(NC(=O)CC2SC(=NC)N(C)C2=O)sc(C)c1C (configuration not stated)	none
CN(C(=O)c1ccc(Cl)cc1)C1=CCCCC1CCC#N (configuration not stated)	CYP2C19 inhib 64
COc1cc(NC(=O)COC(=O)CNC(=O)c2ccc(C)cc2)c(C)cc1[N+](=O)[O-]	none (no result: CYP2C19 inhib, CYP2C19 act, CYP2C9 inhib, CYP2C9 activ)

From PubChem BioAssay
